# Several values for one entry are separate records, joined by “and”; a condition that tells them apart may be missing. Identical values can stand only once. This is part of a sample that, as a whole, favours compounds with a hit. Of some 83,000 tested, about 20% had one in any assay.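 For each line, cells grew in 96-well plates with the test compound present at a single concentration for 48 hours.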 Activity calls are given as the source filed them. How the source made its calls: active means growth percent below 10; inactive means the rest.
# Tested on: HL-60(TB) leukemia
# Experiment: NCI-60 one-dose screen, 48 h (100 = growth as untreated, 0 = no growth, -100 = all killed)
# Settings: 10 µM unless noted
row,Structure (SMILES),growth
1,Cc1cc2c(C(C)C)c(O)c(O)c(C=NCCCCCCC(=O)O)c2c(O)c1-c1c(C)cc2c(C(C)C)c(O)c(O)c(C=NCCCCCCC(=O)O)c2c1O,28.9% (inactive)
2,CCN(Cc1ccc(CN(CC)C(=O)C(Br)Br)cc1)C(=O)C(Br)Br,13.1% (inactive)
3,COc1cc2nc3c(=O)n(-c4ccc(C#N)cc4)cnn3c(=O)c2cc1OC,92.1% (inactive)
4,CCOC(=O)N(O)c1ccc(/C=C/c2ccccc2)cc1,61.1% (inactive) and 43.9% (inactive)
5,O=c1c2cc(F)ccc2oc2c(NCCNCCO)nc3ccccc3c12,70.5% (inactive)
6,COc1ccc(OC)c(/C=N/Nc2ncnc3c2c(C)nn3C)c1,88.9% (inactive)
7,COc1ccccc1-c1c(-c2ccc(Cl)cc2)c2cc3c(cc2[nH]c1=O)OCCO3,18.3% (inactive)
8,C=C(C)[C@@H]1CCC[C@]2(COS(=O)(=O)c3ccc(C)cc3)CC[C@]3(C)[C@@H](CC[C@@H]4[C@@]5(C)CCCNC(C)(C)[C@@H]5CC[C@]43C)[C@@H]12,-35% (active)
9,COc1cc2c(c(OC)c1OC)CCC(c1cccc(C(=O)Nc3ccc(C#N)cc3)c1)O2 (stereo not drawn),15.2% (inactive)
10,COc1cc(-c2nn(-c3cccc(NC(=O)c4ccccc4)c3)cc2-c2ccncc2)ccc1Cl,-18.8% (active)
11,COc1cc(-c2nn(-c3ccc(NC(=O)c4ccc(Cl)c(C(F)(F)F)c4)cc3)cc2-c2ccncc2)ccc1Cl,12% (inactive)
12,CC(=O)Nc1ccc2c(c1)Cc1cc(F)ccc1-2,66.8% (inactive)
13,CCCCCCCCCCCCCCCCCCOc1ccccc1CC(=O)OCCC[N+](C)(C)C,9.1% (active)
